Results: the supplement of paper PMC10849652
Of roughly 7,900 targets only a part is listed; those with a hit were picked by preference. About 0.6% of all pairs of compound and target were hits. A number with no mark means an inactive call.

Experiments:
Assay in all cases: log2 fold change, soluble protein after heating vs DMSO (PISA); higher = thermal stabilisation; K562 cells, 10 uM, 30 min; active = over 0.2 and 3.5 SD of the protein, either way, in both replicates (recomputed)
[1] = compound: CN1CCN(CCOc2cc(OC3CCOCC3)c3c(Nc4c(Cl)ccc5c4OCO5)ncnc3c2)CC1 [saracatinib]
Procedure, shortened: (§1)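 For each measurement, 10 μM compound was applied for 30 min to K562 cells at 2×10^6 cells/mL. Aliquots were heated for 3 min across 48°C-58°C, pooled, and extracted in PBS with 0.5% NP-40 at 4°C; the supernatant after 21,000xg for 90 min was soluble protein. This was quantified by TMTpro 16plex LC-MS/MS with channel sums equalised, and thermal stability was reported relative to control samples from duplicates, on a log2 fold-change scale.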

[2] = compound: CN1CCN(c2nc(C3=C(c4c[nH]c5ccccc45)C(=O)NC3=O)c3ccccc3n2)CC1 [sotrastaurin]
Procedure, shortened: as §1

[3] = compound: CN1CC[C@H](c2c(O)cc(O)c3c(=O)cc(-c4ccccc4Cl)oc23)[C@H](O)C1 [alvocidib]
Procedure, shortened: as §1

[4] = compound: CN1CCc2c(c3ccccc3n2Cc2ccc(C(=O)NO)cc2)C1 [Tubastatin A]
Procedure, shortened: as §1

[5] = compound: CNC(=O)C1=CC=CC=C1NC2=NC(=NC=C2Cl)NC3=C(C=C(C=C3)N4CCOCC4)OC
Procedure, shortened: as §1

[6] = compound: CNC(=O)c1ccc(Nc2ncc(C(F)(F)F)c(NCc3nccnc3N(C)S(C)(=O)=O)n2)cc1 [defactinib]
Procedure, shortened: as §1

[7] = compound: CNCc1ccc(-c2[nH]c3cc(F)cc4c3c2CCNC4=O)cc1 [rucaparib]
Procedure, shortened: as §1

[8] = compound: CNc1nc(-c2ccc3c(N)n[nH]c3c2)cc(N2C[C@@H](C(=O)NC3CCCCC3)CC[C@H]2C)n1
Procedure, shortened: as §1

[9] = compound: COC(=O)N[C@@H](C)CNc1nccc(-c2cn(C(C)C)nc2-c2cc(Cl)cc(NS(C)(=O)=O)c2F)n1 [encorafenib]
Procedure, shortened: as §1

[10] = compound: COC(=O)[C@H](CCSC)NC(=O)C1=C(C=C(C=C1)NC[C@H](CS)N)C2=CC=CC=C2
Procedure, shortened: as §1

[11] = compound: COC1=CC=C(C=C1)CN2C=CC3=C2C=C(C=C3)C(=O)NO
Procedure, shortened: as §1

[12] = compound: CON(C)C(=O)N1N=C(c2cc(F)ccc2F)S[C@@]1(CCCN)c1ccccc1 [filanesib]
Procedure, shortened: as §1

[13] = compound: CO[C@H]1C[C@@H]2CC[C@@H](C)[C@@](O)(O2)C(=O)C(=O)N2CCCC[C@H]2C(=O)O[C@H]([C@H](C)C[C@@H]2CC[C@H](n3cnnn3)[C@H](OC)C2)CC(=O)[C@H](C)/C=C(\C)[C@@H](O)[C@@H](OC)C(=O)[C@H](C)C[C@H](C)/C=C/C=C/C=C/1C [zotarolimus]
Procedure, shortened: as §1

[14] = compound: COc1cc(C(=O)O)ccc1NC(=O)[C@@H]1N[C@@H](CC(C)(C)C)[C@](C#N)(c2ccc(Cl)cc2F)[C@H]1c1cccc(Cl)c1F [idasanutlin]
Procedure, shortened: as §1

[15] = compound: COc1cc(Nc2ncc3c(n2)-c2ccc(Cl)cc2C(c2c(F)cccc2OC)=NC3)ccc1C(=O)O [alisertib]
Procedure, shortened: as §1

[16] = compound: COc1cc2nc(-c3cc(F)ccc3O)nc(N[C@@H]3CNC[C@H]3C(C)(C)O)c2cc1OC
Procedure, shortened: as §1

[17] = compound: COc1cc2ncnc(Nc3ccc(F)c(Cl)c3)c2cc1OCCCN1CCOCC1 [gefitinib]
Procedure, shortened: as §1

[18] = compound: COc1cccc2cc(-c3nc([C@H]4CC[C@H](C(=O)O)CC4)n4ncnc(N)c34)[nH]c12
Procedure, shortened: as §1

[19] = compound: CS(=O)(=O)CCNCc1ccc(-c2ccc3ncnc(Nc4ccc(OCc5cccc(F)c5)c(Cl)c4)c3c2)o1 [lapatinib]
Procedure, shortened: as §1

[20] = compound: CS(=O)(=O)N1CCN(Cc2cc3nc(-c4cccc5[nH]ncc45)nc(N4CCOCC4)c3s2)CC1 [pictilisib]
Procedure, shortened: as §1

UniProt O14730, sequence (O14730 whole entry, looked up): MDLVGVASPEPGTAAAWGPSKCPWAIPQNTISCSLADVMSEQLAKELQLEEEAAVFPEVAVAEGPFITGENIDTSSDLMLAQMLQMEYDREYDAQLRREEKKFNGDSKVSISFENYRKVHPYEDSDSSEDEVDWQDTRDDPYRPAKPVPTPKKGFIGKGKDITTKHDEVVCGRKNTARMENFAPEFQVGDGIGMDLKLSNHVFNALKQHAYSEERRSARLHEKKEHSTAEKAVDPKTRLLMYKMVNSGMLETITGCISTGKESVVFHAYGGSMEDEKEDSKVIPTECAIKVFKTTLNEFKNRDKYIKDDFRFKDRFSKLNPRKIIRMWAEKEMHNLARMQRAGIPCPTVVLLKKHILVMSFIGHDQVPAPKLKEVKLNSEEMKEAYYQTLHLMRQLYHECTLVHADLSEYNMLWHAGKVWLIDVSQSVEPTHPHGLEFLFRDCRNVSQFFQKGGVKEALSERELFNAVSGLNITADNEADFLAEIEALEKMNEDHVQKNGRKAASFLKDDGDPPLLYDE
UniProt Q9H4A4, sequence (Q9H4A4 whole entry, looked up): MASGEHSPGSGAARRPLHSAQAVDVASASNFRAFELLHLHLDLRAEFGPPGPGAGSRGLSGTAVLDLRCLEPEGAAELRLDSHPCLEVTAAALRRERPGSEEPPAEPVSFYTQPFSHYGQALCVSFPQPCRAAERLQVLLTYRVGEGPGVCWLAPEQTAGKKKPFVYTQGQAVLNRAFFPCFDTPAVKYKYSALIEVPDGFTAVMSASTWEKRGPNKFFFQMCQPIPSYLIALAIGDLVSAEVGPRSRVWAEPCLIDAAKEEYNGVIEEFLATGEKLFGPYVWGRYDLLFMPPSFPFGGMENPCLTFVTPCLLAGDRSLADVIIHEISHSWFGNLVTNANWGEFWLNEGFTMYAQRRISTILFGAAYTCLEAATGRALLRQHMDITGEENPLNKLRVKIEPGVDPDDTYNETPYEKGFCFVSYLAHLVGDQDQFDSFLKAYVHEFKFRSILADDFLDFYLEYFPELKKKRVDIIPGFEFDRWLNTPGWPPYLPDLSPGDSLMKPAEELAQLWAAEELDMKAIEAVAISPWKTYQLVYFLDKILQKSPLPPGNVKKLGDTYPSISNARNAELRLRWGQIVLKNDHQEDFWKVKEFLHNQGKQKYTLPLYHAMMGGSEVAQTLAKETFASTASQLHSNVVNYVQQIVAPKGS
UniProt Q8WXD2, sequence (Q8WXD2 whole entry, looked up): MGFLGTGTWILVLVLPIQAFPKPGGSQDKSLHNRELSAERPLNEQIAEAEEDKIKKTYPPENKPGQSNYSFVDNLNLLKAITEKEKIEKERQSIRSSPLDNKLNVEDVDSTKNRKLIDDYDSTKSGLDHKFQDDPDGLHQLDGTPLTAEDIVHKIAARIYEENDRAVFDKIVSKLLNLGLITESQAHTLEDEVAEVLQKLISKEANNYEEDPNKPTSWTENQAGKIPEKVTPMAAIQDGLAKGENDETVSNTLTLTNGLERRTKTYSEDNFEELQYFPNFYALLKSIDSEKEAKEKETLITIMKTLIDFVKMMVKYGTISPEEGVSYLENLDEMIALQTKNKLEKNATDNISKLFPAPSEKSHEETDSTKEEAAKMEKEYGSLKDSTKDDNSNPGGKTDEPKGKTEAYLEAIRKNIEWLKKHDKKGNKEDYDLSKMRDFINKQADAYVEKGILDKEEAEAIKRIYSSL
UniProt Q5VTB9, sequence (Q5VTB9 whole entry, looked up): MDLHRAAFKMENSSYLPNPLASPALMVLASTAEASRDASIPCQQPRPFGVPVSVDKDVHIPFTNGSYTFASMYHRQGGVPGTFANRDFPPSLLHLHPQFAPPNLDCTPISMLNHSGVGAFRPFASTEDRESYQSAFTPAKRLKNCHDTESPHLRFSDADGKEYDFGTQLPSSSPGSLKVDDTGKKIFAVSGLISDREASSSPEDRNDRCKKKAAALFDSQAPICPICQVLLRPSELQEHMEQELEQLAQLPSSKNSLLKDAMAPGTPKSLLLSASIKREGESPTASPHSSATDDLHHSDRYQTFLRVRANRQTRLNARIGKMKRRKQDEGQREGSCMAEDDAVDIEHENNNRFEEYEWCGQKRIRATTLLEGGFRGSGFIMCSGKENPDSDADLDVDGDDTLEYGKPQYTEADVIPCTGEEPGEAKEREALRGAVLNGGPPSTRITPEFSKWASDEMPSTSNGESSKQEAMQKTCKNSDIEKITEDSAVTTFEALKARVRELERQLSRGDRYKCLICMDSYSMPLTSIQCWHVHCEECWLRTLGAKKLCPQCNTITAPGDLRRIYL
UniProt Q99961, sequence (Q99961 whole entry, looked up): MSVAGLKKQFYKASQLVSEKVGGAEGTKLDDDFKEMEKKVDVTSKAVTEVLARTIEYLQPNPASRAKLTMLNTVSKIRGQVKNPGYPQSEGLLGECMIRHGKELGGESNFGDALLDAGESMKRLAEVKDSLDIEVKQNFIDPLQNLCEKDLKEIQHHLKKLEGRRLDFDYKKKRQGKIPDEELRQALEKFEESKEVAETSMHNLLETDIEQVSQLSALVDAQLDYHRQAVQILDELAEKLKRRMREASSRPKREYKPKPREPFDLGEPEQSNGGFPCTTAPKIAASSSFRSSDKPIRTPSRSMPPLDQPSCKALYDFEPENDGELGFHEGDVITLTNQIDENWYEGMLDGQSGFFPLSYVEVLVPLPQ
UniProt Q9NSI8, sequence (Q9NSI8 whole entry, looked up): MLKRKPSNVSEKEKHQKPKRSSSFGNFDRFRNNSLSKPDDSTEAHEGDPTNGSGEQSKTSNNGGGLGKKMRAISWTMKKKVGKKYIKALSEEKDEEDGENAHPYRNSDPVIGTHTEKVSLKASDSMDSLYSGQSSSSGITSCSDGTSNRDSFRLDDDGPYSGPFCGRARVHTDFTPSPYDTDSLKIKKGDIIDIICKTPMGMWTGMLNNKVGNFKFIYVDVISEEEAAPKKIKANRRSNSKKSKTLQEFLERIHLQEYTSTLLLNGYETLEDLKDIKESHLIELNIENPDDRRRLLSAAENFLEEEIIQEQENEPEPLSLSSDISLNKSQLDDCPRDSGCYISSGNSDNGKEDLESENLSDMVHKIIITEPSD
UniProt P06400, sequence (P06400 whole entry, looked up): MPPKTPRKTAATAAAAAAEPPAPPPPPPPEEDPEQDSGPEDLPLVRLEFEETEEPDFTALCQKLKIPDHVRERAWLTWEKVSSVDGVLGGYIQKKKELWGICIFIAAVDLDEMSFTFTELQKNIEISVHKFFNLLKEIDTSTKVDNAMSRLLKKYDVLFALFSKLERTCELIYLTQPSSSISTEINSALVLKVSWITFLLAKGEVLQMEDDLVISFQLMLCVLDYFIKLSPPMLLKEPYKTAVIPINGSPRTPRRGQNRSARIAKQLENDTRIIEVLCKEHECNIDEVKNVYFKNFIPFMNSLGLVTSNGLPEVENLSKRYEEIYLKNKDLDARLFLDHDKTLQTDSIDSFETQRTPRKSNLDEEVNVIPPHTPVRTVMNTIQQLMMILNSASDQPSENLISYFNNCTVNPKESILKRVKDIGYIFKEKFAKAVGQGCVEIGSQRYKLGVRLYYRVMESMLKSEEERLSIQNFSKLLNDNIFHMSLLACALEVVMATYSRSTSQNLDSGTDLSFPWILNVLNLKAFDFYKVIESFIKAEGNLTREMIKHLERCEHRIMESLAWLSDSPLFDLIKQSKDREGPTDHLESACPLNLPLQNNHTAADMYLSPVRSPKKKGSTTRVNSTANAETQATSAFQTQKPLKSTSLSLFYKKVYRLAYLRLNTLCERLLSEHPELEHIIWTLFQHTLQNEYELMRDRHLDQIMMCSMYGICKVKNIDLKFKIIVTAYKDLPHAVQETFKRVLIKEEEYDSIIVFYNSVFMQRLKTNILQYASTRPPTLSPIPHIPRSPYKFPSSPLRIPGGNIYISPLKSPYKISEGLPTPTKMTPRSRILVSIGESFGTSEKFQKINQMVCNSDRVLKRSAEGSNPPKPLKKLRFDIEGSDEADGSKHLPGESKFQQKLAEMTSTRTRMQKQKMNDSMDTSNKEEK
UniProt Q6NT16, sequence (Q6NT16 whole entry, looked up): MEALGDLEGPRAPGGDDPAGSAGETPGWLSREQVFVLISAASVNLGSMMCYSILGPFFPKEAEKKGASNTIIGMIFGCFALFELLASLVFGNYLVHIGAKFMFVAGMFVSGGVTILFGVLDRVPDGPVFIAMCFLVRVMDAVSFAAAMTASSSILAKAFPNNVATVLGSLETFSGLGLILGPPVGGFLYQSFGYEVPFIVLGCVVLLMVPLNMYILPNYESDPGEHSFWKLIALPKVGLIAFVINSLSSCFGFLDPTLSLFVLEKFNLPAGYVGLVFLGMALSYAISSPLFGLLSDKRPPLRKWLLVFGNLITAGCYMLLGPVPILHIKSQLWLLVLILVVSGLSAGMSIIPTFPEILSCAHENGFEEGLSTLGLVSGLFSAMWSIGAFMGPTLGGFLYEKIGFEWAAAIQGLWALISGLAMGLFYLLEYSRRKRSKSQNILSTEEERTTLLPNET
UniProt Q99496, sequence (Q99496 whole entry, looked up): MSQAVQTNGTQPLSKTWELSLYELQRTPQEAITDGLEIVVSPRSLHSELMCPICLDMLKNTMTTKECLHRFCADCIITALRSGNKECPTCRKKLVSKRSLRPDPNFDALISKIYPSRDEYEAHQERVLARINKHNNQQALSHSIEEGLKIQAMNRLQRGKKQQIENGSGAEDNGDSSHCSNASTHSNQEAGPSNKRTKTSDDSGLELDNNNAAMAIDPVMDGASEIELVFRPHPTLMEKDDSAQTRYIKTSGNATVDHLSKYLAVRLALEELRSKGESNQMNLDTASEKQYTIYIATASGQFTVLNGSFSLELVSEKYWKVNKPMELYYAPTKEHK
UniProt O00560, sequence (O00560 whole entry, looked up): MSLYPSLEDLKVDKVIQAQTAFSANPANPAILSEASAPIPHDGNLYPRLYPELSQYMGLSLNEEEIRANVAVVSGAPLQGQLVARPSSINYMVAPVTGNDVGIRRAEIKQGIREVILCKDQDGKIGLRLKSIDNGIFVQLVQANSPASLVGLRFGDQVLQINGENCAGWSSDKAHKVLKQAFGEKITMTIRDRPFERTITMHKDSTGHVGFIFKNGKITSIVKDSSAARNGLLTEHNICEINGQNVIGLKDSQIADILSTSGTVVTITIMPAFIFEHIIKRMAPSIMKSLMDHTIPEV

Target	log2 fold change [1]	log2 fold change [2]	log2 fold change [3]	log2 fold change [4]	log2 fold change [5]	log2 fold change [6]	log2 fold change [7]	log2 fold change [8]	log2 fold change [9]	log2 fold change [10]	log2 fold change [11]	log2 fold change [12]	log2 fold change [13]	log2 fold change [14]	log2 fold change [15]	log2 fold change [16]	log2 fold change [17]	log2 fold change [18]	log2 fold change [19]	log2 fold change [20]
SH3GL1 (UniProt Q99961)	-0.157	-0.163	-0.118	0.092	-0.035	-0.116	0.022	0.054	0.062	-0.043	0.046	-0.047	0.062	0	0.012	0	-0.029	-0.048	-0.008	-0.005
RNF2 (UniProt Q99496)	0.025	-0.105	-0.149	0.111	0.091	-0.029	-0.054	-0.059	0.003	0.1	-0.104	0.023	0	-0.01	-0.105	-0.04	0.106	0.039	0.011	0.099
RB1 (UniProt P06400)	0.026	-0.038	-0.885 (active)	0.061	0.026	-0.176	-0.195	0.016	0.006	0.019	-0.028	-0.08	0.011	0	-0.016	-0.325 (active)	0.006	0.052	0.025	0.033
SEPTIN5 (UniProt Q99719)	0.051	0.001	-0.042	-0.035	-0.022	0.008	-0.036	0.003	-0.007	-0.006	0.034	-0.003	0.013	-0.067	-0.044	0	0.006	0.02	-0.035	0.08
RNF220 (UniProt Q5VTB9)	0.012	0.022	-0.066	0.066	-0.008	-0.059	-0.043	-0.038	0.031	0.015	-0.004	0.108	0.062	-0.006	-0.062	0.047	-0.032	0.002	-0.006	0.068
SAMSN1 isoform 3 (UniProt Q9NSI8)	-0.023	-0.081	-0.058	0.036	0.002	-0.051	-0.003	-0.029	0.046	0.024	0.013	-0.021	0.034	-0.026	0.007	-0.001	0.007	-0.029	-0.009	-0.001
SLC18B1 (UniProt Q6NT16)	0.021	0.023	0.02	0.04	0.061	0.094	-0.012	-0.071	0.012	0.056	0.072	-0.094	-0.068	0.083	0.022	0.058	0.01	0.087	-0.061	0.067
RBM39 (UniProt Q14498)	-0.027	-0.089	0.028	0.026	-0.303	-0.16	0.072	-0.183	0.08	0.011	0.117	0.129	-0.006	0.262	-0.058	-0.055	-0.019	0.009	0.026	-0.014
RAD51 (UniProt Q06609)	-0.013	0.004	-0.002	0.099	0.337 (active)	0.027	-0.035	-0.011	0.005	-0.041	-0.057	0.003	-0.034	-0.072	0.041	-0.022	-0.07	0.012	-0.024	-0.02
RIOK3 (UniProt O14730)	0.029	-0.006	-0.002	0.012	-0.029	-0.01	-0.132	-0.039	-0.02	-0.002	-0.039	-0.049	-0.019	0.052	-0.029	-0.009	0.007	0.01	0.003	0.095
RECQL (UniProt P46063)	0.053	-0.012	-0.073	0.021	0.061	-0.071	-0.002	-0.013	0.026	-0.026	0.022	-0.091	0.035	-0.056	-0.061	-0.038	-0.004	0.031	0.043	0.024
RNPEP (UniProt Q9H4A4)	-0.02	-0.038	-0.106	0.064	0.034	-0.036	-0.004	0.04	-0.005	-0.041	0.008	-0.083	0.044	-0.02	-0.018	-0.009	-0.023	0	0.043	0.008
RCOR3 isoform 3 (UniProt Q9P2K3)	-0.142	-0.011	-0.15	0.142	-0.019	-0.073	0.075	-0.044	0.026	-0.062	-0.019	0.084	-0.011	-0.046	-0.145	0.14	0.013	0.011	0	-0.106
SCG3 (UniProt Q8WXD2)	0.191	0.038	0.106	0.021	0.091	-0.163	0.046	-0.113	-0.069	0.062	0.002	-0.001	-0.044	-0.056	0.128	-0.082	0.089	-0.236	0.07	-0.086
RBM22 (UniProt Q9NW64)	0.016	-0.013	0.081	-0.065	-0.037	-0.05	0.04	-0.155	0.036	0.012	-0.105	0.096	0	0.056	-0.002	0.021	-0.058	0.083	0.036	-0.031
SDCBP (UniProt O00560)	-0.012	0.021	-0.096	0.025	0.007	0.042	0.117	-0.541 (active)	0.06	-0.001	-0.022	-0.154	0.1	0.101	-0.04	-0.152	-0.043	-0.022	0.005	-0.05
